# Test results: PubChem BioAssay (NCI)
# Compounds without any hit were thinned out: in the full panel of roughly 83,000, 20% have a hit.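 Step 1: grow cells in 96-well plates. Step 2: add test compound at a single concentration. Step 3: incubate 48 h. Step 4: record percent growth.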 Activity calls are given as the source filed them. The calls were made as follows: active = growth percent below 10; inactive = the rest.
# Test system: A549/ATCC NSCLC
# Assay: NCI-60 one-dose screen, 48 h (100 = growth as untreated, 0 = no growth, -100 = all killed)
# Conditions: 10 µM unless noted
row,SMILES,growth
1,CCCCCCCCCCCCCCCCCCOc1ccccc1CC(=O)OCCC[N+](C)(C)C,54.2% (inactive)
2,Cn1c(-c2c(N)n(Cc3cccnc3)c3nc(C#N)c(C#N)nc23)nc2ccccc21,94.6% (inactive)
3,COc1ccc(-c2nc3ccc4[nH]ncc4c3c3c2CCCC3)cc1B(O)O,53.7% (inactive)
4,COc1ccc(/C=N/C2=C(C#N)C(c3ccc(OC)cc3)c3ccc4ccccc4c3O2)cc1 (stereo unspecified),83.7% (inactive)
5,COC1=CC(=O)C[C@@H](C)[C@]12Oc1c(Cl)c(OC)cc(OC)c1C2=O,97.5% (inactive)
6,Cc1ccc(NS(=O)(=O)c2ccc3c(c2)C2OCCC2C(c2ccc(C(=O)C(C)C)cc2)N3)cc1C (stereo unspecified),27.4% (inactive)
7,NC(=O)c1ccc[n+](Cc2ccc(Cl)cc2Cl)c1,70.1% (inactive)
8,CC(=O)OC1CCC2(C)C(=CC3C4CCC(=O)C4(C)CCC32)C1 (stereo unspecified),101% (inactive)
9,CNC(=O)CCN1CCN(CC/C=C2\c3ccccc3Sc3ccc(Cl)cc32)CC1,-27.4% (active)
10,Clc1ccc(-c2c3ccc(=[N+]4CCCCC4)cc-3oc3cc(N4CCCCC4)ccc23)cc1,-67.4% (active)
11,Cc1nc2c(c(N3CCCc4ccccc43)n1)CCC2,2.98% (active)
12,N#Cc1c2c(nn(-c3ccccc3)c1=O)C(O)=C([N+](=O)[O-])C(c1ccccc1)C2 (stereo unspecified),93.4% (inactive)
13,c1ccc2c(c1)nc(CN1CCOCC1)n1cc(N3CCCC3)nc21,87.5% (inactive)
14,N=C1C(c2nc(-c3ccc(Br)cc3)cs2)=C(O)CN1Cc1cccnc1,60.6% (inactive)
15,CC/C=C\C[C@H](O)C/C=C1/C(=O)C=C[C@@H]1C/C=C\CCCCO,5.55% (active)
16,O=C(CCc1nnc(CN(c2ccccc2)c2ccccc2)o1)c1nc2ccccc2[nH]1,94.7% (inactive)
17,Cc1ccc(NCCN(C)C)c2c(=O)c3ccccc3sc12,7.25% (active)
18,O=C(N/N=C/c1ccncc1)c1ccc(C(F)(F)F)nc1Nc1cccc(C(F)(F)F)c1,16.1% (inactive)
19,CC1(c2ccccc2)NC(=O)N(NC(=O)CSc2nc(-c3cccs3)nc3ccccc23)C1=O (stereo unspecified),79.1% (inactive)

row,SMILES,growth
1,NC(=O)c1ccc[n+]([C@@H]2O[C@H](COP(=O)([O-])OP(=O)(O)OC[C@H]3O[C@@H](n4cnc5c(N)ncnc54)[C@H](O)[C@@H]3O)[C@@H](O)[C@H]2O)c1,105% (inactive)
2,COc1cc(C2CC(c3cc(OC)c(OCCCOc4ccc(-n5c(/C=C/c6ccccc6)nc6ccccc6c5=O)cc4)c(OC)c3)=NO2)cc(OC)c1OC (stereo unspecified),99.7% (inactive)
3,COc1cc(Cn2ncc3ccc(NC(=O)c4cc5ccccc5oc4=N)cc32)cc(OC)c1OC,50.7% (inactive)
4,CCOc1c(C#N)nnc2c(C#N)c(NC(=O)c3ccccc3)nn12,95% (inactive)
5,COc1cc2c(cc1-c1c(C)noc1C)ncc1nc(C3CCCCC3)n(C3CCC(OC(F)F)CC3)c12 (stereo unspecified),25.3% (inactive)
6,Cc1cc(=O)[nH]c(N=Nc2c(O)[nH]c3ccccc23)n1,103% (inactive)
7,COc1ccc(/C=C/c2c(C(=O)/C=C/c3ccc(F)cc3)c(C)nc3ccccc23)cc1,91.6% (inactive)
8,CCCCN(CCCC)CC(C)(C)C(O)c1ccc(OC)c2ccccc12 (stereo unspecified),63.5% (inactive)
9,Cc1c(C)c2c(c(C)c1OCC(=O)O)CC[C@@](C)(CCC[C@@H](C)CCC[C@@H](C)CCCC(C)C)O2,-3.06% [50 µM] (active)
10,Cn1c(I)c(C#C[Si](C)(C)C)c(=O)n(C(=O)c2ccccc2)c1=O,80% (inactive)
11,O=C(NCCCNc1cc(-c2cn(-c3ccccc3)nc2-c2cccc(O)c2)ccn1)c1ccc(F)cc1,16.1% (inactive)
12,Cc1ccc2c(c1)Sc1c(ccc3ccccc13)N2,59% (inactive)
13,O=C(Nc1ccc(-n2cc(-c3ccncc3)c(-c3ccc(Cl)c(O)c3)n2)cc1)N1CCOCC1,111% (inactive)
14,Cc1cccc(Cc2cnc(NC(=O)c3ccc4nnsc4c3)s2)c1,96.2% (inactive)
15,CC(=O)c1ccc(NCC(=O)Nc2ccccn2)cc1,104% (inactive)
16,COC(=O)c1ccc(C2Nc3ccc(S(=O)(=O)Nc4ccc(C)c(C)c4)cc3C3OCCC23)cc1 (stereo unspecified),78.8% (inactive)
17,Cc1ccc(-c2cc(-c3cccnc3)[nH]c(=O)c2C#N)cc1,102% (inactive)
18,Cn1ccc2c(c1=O)C(=O)c1nccc3c1c-2nc1ccccc13,-87.4% (active)
19,CCc1ccccc1-n1c(N)c(C#N)c(-c2ccc(N(C)C)cc2)c(C#N)c1=O,98.9% (inactive)

# Test system: 786-0 renal
# Assay: as above
# Conditions: 10 µM unless noted
row,SMILES,growth
1,CCCCCCCCCCCCCCCCCCOc1ccccc1CC(=O)OCCC[N+](C)(C)C,50.7% (inactive)
2,Cn1c(-c2c(N)n(Cc3cccnc3)c3nc(C#N)c(C#N)nc23)nc2ccccc21,91% (inactive)
3,COc1ccc(-c2nc3ccc4[nH]ncc4c3c3c2CCCC3)cc1B(O)O,63.6% (inactive)
4,COc1ccc(/C=N/C2=C(C#N)C(c3ccc(OC)cc3)c3ccc4ccccc4c3O2)cc1 (stereo unspecified),95.1% (inactive)
5,COC1=CC(=O)C[C@@H](C)[C@]12Oc1c(Cl)c(OC)cc(OC)c1C2=O,99.2% (inactive)
6,Cc1ccc(NS(=O)(=O)c2ccc3c(c2)C2OCCC2C(c2ccc(C(=O)C(C)C)cc2)N3)cc1C (stereo unspecified),58.9% (inactive)
7,NC(=O)c1ccc[n+](Cc2ccc(Cl)cc2Cl)c1,94.7% (inactive)
8,CC(=O)OC1CCC2(C)C(=CC3C4CCC(=O)C4(C)CCC32)C1 (stereo unspecified),102% (inactive)
9,CNC(=O)CCN1CCN(CC/C=C2\c3ccccc3Sc3ccc(Cl)cc32)CC1,75.9% (inactive)
10,Clc1ccc(-c2c3ccc(=[N+]4CCCCC4)cc-3oc3cc(N4CCCCC4)ccc23)cc1,-96.5% (active)
11,Cc1nc2c(c(N3CCCc4ccccc43)n1)CCC2,10.1% (inactive)
12,N#Cc1c2c(nn(-c3ccccc3)c1=O)C(O)=C([N+](=O)[O-])C(c1ccccc1)C2 (stereo unspecified),58% (inactive)
13,c1ccc2c(c1)nc(CN1CCOCC1)n1cc(N3CCCC3)nc21,91.8% (inactive)
14,N=C1C(c2nc(-c3ccc(Br)cc3)cs2)=C(O)CN1Cc1cccnc1,35.2% (inactive)
15,CC/C=C\C[C@H](O)C/C=C1/C(=O)C=C[C@@H]1C/C=C\CCCCO,-49.6% (active)
16,O=C(CCc1nnc(CN(c2ccccc2)c2ccccc2)o1)c1nc2ccccc2[nH]1,100% (inactive)
17,Cc1ccc(NCCN(C)C)c2c(=O)c3ccccc3sc12,24.2% (inactive)
18,O=C(N/N=C/c1ccncc1)c1ccc(C(F)(F)F)nc1Nc1cccc(C(F)(F)F)c1,-27.9% (active)
19,CC1(c2ccccc2)NC(=O)N(NC(=O)CSc2nc(-c3cccs3)nc3ccccc23)C1=O (stereo unspecified),94.1% (inactive)

row,SMILES,growth
1,NC(=O)c1ccc[n+]([C@@H]2O[C@H](COP(=O)([O-])OP(=O)(O)OC[C@H]3O[C@@H](n4cnc5c(N)ncnc54)[C@H](O)[C@@H]3O)[C@@H](O)[C@H]2O)c1,103% (inactive)
2,COc1cc(C2CC(c3cc(OC)c(OCCCOc4ccc(-n5c(/C=C/c6ccccc6)nc6ccccc6c5=O)cc4)c(OC)c3)=NO2)cc(OC)c1OC (stereo unspecified),108% (inactive)
3,COc1cc(Cn2ncc3ccc(NC(=O)c4cc5ccccc5oc4=N)cc32)cc(OC)c1OC,68% (inactive)
4,CCOc1c(C#N)nnc2c(C#N)c(NC(=O)c3ccccc3)nn12,98.4% (inactive)
5,COc1cc2c(cc1-c1c(C)noc1C)ncc1nc(C3CCCCC3)n(C3CCC(OC(F)F)CC3)c12 (stereo unspecified),41.4% (inactive)
6,Cc1cc(=O)[nH]c(N=Nc2c(O)[nH]c3ccccc23)n1,102% (inactive)
7,COc1ccc(/C=C/c2c(C(=O)/C=C/c3ccc(F)cc3)c(C)nc3ccccc23)cc1,65.4% (inactive)
8,CCCCN(CCCC)CC(C)(C)C(O)c1ccc(OC)c2ccccc12 (stereo unspecified),58.4% (inactive)
9,Cc1c(C)c2c(c(C)c1OCC(=O)O)CC[C@@](C)(CCC[C@@H](C)CCC[C@@H](C)CCCC(C)C)O2,-46.4% [50 µM] (active)
10,Cn1c(I)c(C#C[Si](C)(C)C)c(=O)n(C(=O)c2ccccc2)c1=O,-66.6% (active)
11,O=C(NCCCNc1cc(-c2cn(-c3ccccc3)nc2-c2cccc(O)c2)ccn1)c1ccc(F)cc1,-49.4% (active)
12,Cc1ccc2c(c1)Sc1c(ccc3ccccc13)N2,18.1% (inactive)
13,O=C(Nc1ccc(-n2cc(-c3ccncc3)c(-c3ccc(Cl)c(O)c3)n2)cc1)N1CCOCC1,101% (inactive)
14,Cc1cccc(Cc2cnc(NC(=O)c3ccc4nnsc4c3)s2)c1,96% (inactive)
15,CC(=O)c1ccc(NCC(=O)Nc2ccccn2)cc1,102% (inactive)
16,COC(=O)c1ccc(C2Nc3ccc(S(=O)(=O)Nc4ccc(C)c(C)c4)cc3C3OCCC23)cc1 (stereo unspecified),93.9% (inactive)
17,Cc1ccc(-c2cc(-c3cccnc3)[nH]c(=O)c2C#N)cc1,101% (inactive)
18,Cn1ccc2c(c1=O)C(=O)c1nccc3c1c-2nc1ccccc13,-95.5% (active)
19,CCc1ccccc1-n1c(N)c(C#N)c(-c2ccc(N(C)C)cc2)c(C#N)c1=O,93.9% (inactive)
